# Several values for one entry are separate records, joined by “and”; a condition that tells them apart may be missing. Equal values may be shown once. Screen size: about 360,000 compounds; about 6,200 (1.7%) were called active.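 The calls were made as follows: active = inhibition of at least 50% at 20 µM; inactive = the rest.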 Many of the other results were omitted from the sample, so actives are more common in it than they were. The source holds several records for some structures; these can differ, active in one and inactive in another.
# Experiment: Peg3 promoter-driven luciferase inhibitors, primary screen, cell-based, HeLa, luciferase luminescence (AID 588405)
# Conditions: HeLa PEG-Prom luciferase reporter, overnight, at 20 µM, stronger effect = higher value
row,SMILES,inhibition
1,CCCC(=O)NC(C)C(c1cccs1)N1CCN(c2ccccc2)CC1 (stereo unspecified),7.84% (inactive)
2,Cc1nn(-c2ccccc2)c(Cl)c1/C=N/NC(=O)c1nn(C)cc1[N+](=O)[O-],-116% (inactive)
3,COC(C[C@@H]1O[C@@H]1C(=O)[C@@H](C)OCc1ccccc1)OC,7.4% (inactive)
4,COc1ccc(NC(=O)c2sc3nc(C)nc(N4CCN(c5ccccn5)CC4)c3c2C)c(OC)c1,30.7% (inactive)
5,CN(Cc1ccccc1)C(=O)c1cccc(C(=O)N(C)Cc2ccccc2)c1,8.74% (inactive)
6,CNc1cncc(-c2ccc(NS(C)(=O)=O)cc2)n1,21.2% (inactive)
7,NS(=O)(=O)c1ccc(N=Nc2c(O)[nH]c3ccc(Br)cc23)cc1,98.7% (active)
8,Cc1cccc(C)c1NC(=O)CN1CCN(c2ccc(F)cc2)CC1,5.77% (inactive)
9,CCCc1ccc(C(O)c2ncc(-c3cccc(OC)c3)[nH]2)cc1 (stereo unspecified),-5.53% (inactive)
10,O=C1NCC(c2ccccc2)(c2ccccc2)C(=O)N1,-0.6% (inactive)
11,CSc1ncnc2c1ncn2CC(=O)C1CCC2C3CCC4=CC(=O)CCC4(C)C3CCC12C (stereo unspecified),105% (active)
12,Cc1oc2cc(Br)c(O)c(Br)c2c1C(=O)c1ccccc1,-69.5% (inactive)
13,CCN(C(=O)CN1C(=O)/C(=C/c2ccc(F)cc2)SC1=S)C1CCS(=O)(=O)C1 (stereo unspecified),-2.93% (inactive)
14,CC(=O)N1C[C@@H](CO)[C@@H](N(C)C(=O)c2ccco2)C[C@H]1c1ccccc1,-9.39% (inactive)
15,CC(C)C(C)NC(=O)COc1nc2ccccc2nc1N(C)C1CCCCC1 (stereo unspecified),2.14% (inactive)
16,COC(=O)c1cc(C(=O)N(Cc2ccccc2)c2ccccn2)cc([N+](=O)[O-])c1,5.92% (inactive)
17,CCCNC(=O)C1(C)CCN1C(=O)C1(c2ccccc2)CC1 (stereo unspecified),8.72% (inactive)
18,CCc1nc2ccc(C(=O)Nc3ccc(OC)c(OC)c3)cn2c1N(C)C(=O)c1cccc(OC)c1,-9.49% (inactive)
19,CCCNC(=O)N1CCN(C(=O)NCCC)CC1,7.21% (inactive)
20,CCCc1ccc(C(=O)COC(=O)CN2C(=O)NC3(CCCCC3C)C2=O)cc1 (stereo unspecified),-7.49% (inactive)
21,NC(=O)CSc1nnc(NC(=O)c2ccc(Br)o2)s1,-5.94% (inactive)
22,COCC(C)NC(=O)COc1nncc2ccccc12 (stereo unspecified),0.55% (inactive)

row,SMILES,inhibition
1,Cc1c(-c2ccccc2)nc(N)c(C#N)c1-c1cccs1,12.9% (inactive)
2,CN(CCO)c1ccc(/C=N/Nc2nncc3ccccc23)cc1,63.9% (active)
3,CCOC(=O)c1ccccc1NC(=O)CSc1nc2c(sc(=S)n2CC)c(=O)[nH]1,8.72% (inactive)
4,CC(=O)c1ccc(-c2cnc3c(NC=O)cc(-c4cccc(NS(C)(=O)=O)c4)cn23)cc1,48.1% (inactive)
5,Cc1nc(Nc2ccccc2F)c2nnn(Cc3ccccc3Cl)c2n1,8.32% (inactive)
6,COC(=O)C1=C(C)N(C(C)c2ccccc2)C(=O)/C1=C\c1ccco1 (stereo unspecified),12.2% (inactive)
7,COc1ccc2[nH]c(=O)c(CN(Cc3cccnc3)S(=O)(=O)c3ccccc3F)cc2c1,59.6% (active)
8,Cc1ccccc1S(=O)(=O)N1[C@@H](c2cccc(Cl)c2)C(C(=O)OC(C)(C)C)=CC[C@H]1c1ccc(Cl)cc1,0.82% (inactive)
9,Cc1ccc(-n2c(SCC(=O)N/N=C/C=C/c3ccccc3[N+](=O)[O-])nc3ccccc3c2=O)cc1,6.9% (inactive)
10,CC(C)Cn1cc(-c2cncc3nccn23)cn1,5.62% (inactive)
11,CSc1nc(-c2ccccc2)nc(C(Cl)Cl)n1,98.3% (active)
12,Cc1cc(Br)cn2c(Cc3ccsc3)c(-c3ccc(C#N)cc3)nc12,-3.22% (inactive)
13,NC(c1csc(NC(=O)Nc2ccccc2Oc2ccccc2)n1)c1ccccc1Cl (stereo unspecified),58.1% (active)
14,CC(C)(C)CC(C)(C)NCC(O)COCCOc1ccc(Br)cc1 (stereo unspecified),103% (active)
15,CCCCN(C=O)c1c(CC)nc2c(OCc3ccccc3C(=O)OC)cccn12,13.7% (inactive)
16,COc1cc(F)ccc1-c1cc(C(=O)NCC2CCCCC2)[nH]n1,-33.4% (inactive)
17,O=C(NCc1cccnc1)c1cc(C2CCCCN2C(=O)CCc2ccccc2)on1 (stereo unspecified),-5.2% (inactive)
18,N#CCSc1nc(-c2ccccc2)nc2ccc(F)cc12,16.9% (inactive)
19,CCOC(=O)N1CCN(C(=O)c2n[nH]c(=O)c3ccccc23)CC1,6.99% (inactive)
20,CCOc1ccc(CCN2C(=O)c3cccnc3C2=O)cc1OCC,-9.6% (inactive)
21,CN(C)CCCn1c(=O)n(Cc2ccccc2)c(=O)c2c3c(sc21)CCCCC3,89.8% (active)
22,C=CC[n+]1c(-c2ccc(C)cc2)csc1NNC(=O)Nc1ccccc1,-6.81% (inactive)

row,SMILES,inhibition
1,Cc1cc(C(=O)CCl)c(C)n1CC1COc2ccccc2O1 (stereo unspecified),103% (active)
2,OC[C@@H]1CN(Cc2ccc(-c3ccccc3)cc2)C[C@H](n2cnc3c(NC4CCCC4)ncnc32)O1,19.6% (inactive)
3,COc1cc(NC(=O)c2cc(-c3ccc(F)cc3OC(C)C)n[nH]2)cc(OC)c1OC,33.7% (inactive)
4,CSc1ccc(-c2c(C#N)c(N)nc3c2c(C)nn3-c2ccccc2)cc1,76.2% (active)
5,CC1(C(=O)NS(=O)(=O)c2ccccc2)CCN1C(=O)c1ccccc1 (stereo unspecified),8.86% (inactive)
6,Cc1nc2c(-c3ccccc3)c(C)[nH]n2c(=O)c1Cl,13.1% (inactive)
7,O=C(COC(=O)c1ccc(O)cc1O)NC(=O)c1ccccc1,19.7% (inactive)
8,COc1cc(NC(=O)c2cncc(-c3ccc(C#N)cc3)c2)cc(C(=O)Nc2cccc(C(F)(F)F)c2)c1,22% (inactive) and 56% (active)
9,COc1ccc(CN2CCCCC2C)cc1OC (stereo unspecified),11.9% (inactive)
10,O=C(CCl)N(Cc1cccc([N+](=O)[O-])c1)c1cccc(Cl)c1,109% (active)
11,CCCCn1nnnc1C(c1cccc(OC)c1OC)N1CCN(C/C=C/c2ccccc2)CC1 (stereo unspecified),-3.54% (inactive)
12,CN1CCN(C2Cc3ccc(Cl)cc3Sc3ccc(F)cc32)CC1 (stereo unspecified),76% (active)
13,O=C(Nc1cccc(-c2cccc(Cl)c2)c1)C1CCN(C2CCC2)CC1,53.2% (active)
14,COc1ccc(OC)c(Cc2cnc3nc(N)nc(N)c3c2C)c1,54.3% (active)
15,CCCN1CCN(C(=O)Cn2ncc3ccccc32)CC1,6.83% (inactive)
16,CCN(CC)C(=O)CC(c1ccc2c(c1)OCO2)c1c(OC)cc(OC)c2c(-c3ccccc3)cc(=O)oc12 (stereo unspecified),7.97% (inactive)
17,COc1cc(SC)ccc1C(=O)NNC(=O)C1COc2ccccc2O1 (stereo unspecified),-36.6% (inactive)
18,CC1CN(C(=O)CCC(=O)NCCCN2CCC(Cc3ccccc3)CC2)c2cc(Cl)ccc2O1 (stereo unspecified),102% (active)
19,CC(OC(=O)CNC(=O)c1ccc(Cl)c([N+](=O)[O-])c1)C(=O)NCc1ccco1 (stereo unspecified),3.12% (inactive)
20,CC(C)c1cccc(-c2csc(C(O)c3ccccc3)n2)c1 (stereo unspecified),-103% (inactive)
21,CC(=O)Nc1cccc(-c2cc(NC(C)=O)c3ncc(-c4ccccc4)n3c2)c1,20.6% (inactive)
22,CCOC(=O)c1ccc(-c2ccc3ncnc(N(C)Cc4sccc4C)c3c2)o1,31.1% (inactive)

row,SMILES,inhibition
1,CCOC(=O)c1c(C)[nH]c(C)c1S(=O)(=O)NCCCc1ccco1,-7.04% (inactive)
2,C[C@H]([C@@H](O)[C@@H](O)[C@@H](C)C(C)(C)C)[C@H]1CC[C@H]2C3CC[C@H]4C[C@H](OS(=O)(=O)O)[C@@H](OS(=O)(=O)O)C[C@]4(C)[C@H]3CC[C@]12C (stereo partly specified),6.06% (inactive)
3,CC(=O)c1cccc(-c2cnc3c(NC=O)cc(-c4ccc(N5CCN(C)CC5)cc4)cn23)c1,-143% (inactive)
4,O=C(Nc1ccc(F)cc1)C1CCCN(S(=O)(=O)c2ccc(-n3cnnn3)cc2)C1 (stereo unspecified),24.8% (inactive)
5,CN1CCC(OC(=O)COc2ccc(Cl)cc2Cl)CC1,3.36% (inactive)
6,CCc1nc2ccc(C(=O)N(C)CCN(C)C)cn2c1N(CC)CCOC,-8.52% (inactive)
7,COCCn1c(=S)[nH]c2cc(C(=O)NCCc3ccc(OC)c(OC)c3)ccc2c1=O,17.6% (inactive)
8,CC(=O)OC[C@@H]1CN(Cc2ccccc2)C[C@H](n2cnc3c(NCc4ccco4)ncnc32)O1,4.43% (inactive)
9,CCc1nc2ccccc2c(C(=O)NCc2ccc(OC)cc2)c1C,16.9% (inactive)
10,COc1ccc2sc(-c3ccc(S(C)(=O)=O)cc3)c(-c3ccc(C(N)=O)cc3)c2c1,3.59% (inactive)
11,COc1ccc(C2=NO[C@@H]3C(=O)N(Cc4ccccc4)C(=O)[C@H]23)cc1OC,21.8% (inactive)
12,O=C(Nc1ccc(F)cc1)Nc1nnc([C@H]2C[C@H](O)[C@@H](CO)O2)s1,-5.07% (inactive)
13,CCOc1c2ccc(C(=O)NCc3ccc4c(c3)OCO4)cc2nn1C,-10.3% (inactive)
14,COCCNC(=O)C1CCCN(Cc2ccccc2Cl)CC1 (stereo unspecified),5.2% (inactive)
15,Cc1c(C(=O)Nc2cccc(Cl)c2)cn2c(nc3ccccc32)c1C#N,60.9% (active)
16,CCCc1cc(=O)n2[nH]c(C)c(-c3ccc(Cl)cc3)c2n1,61.5% (active)
17,CN(C)CCN(C(=O)C1=COCCO1)c1nc2ccc(Cl)cc2s1,-91.5% (inactive)
18,O=C(NCc1ccco1)c1cccc(-c2ccc3nncn3c2)c1,6.82% (inactive)
19,COc1ccc(NC(=O)c2sc(N3CCOCC3)nc2-c2ccccc2)c(OC)c1,20.4% (inactive)
20,Cc1ccc(C)c(S(=O)(=O)N2CCN(C(=O)Nc3ccccc3)CC2)c1,5.32% (inactive)
